The results in this text go back to PubChem BioAssay AID743342 (Broad Institute, 2014).

Results with a measured potency or affinity are listed apart. Activity calls are given as the source filed them.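 The calls were made as follows: active = every replicate test run was called active, each showing a signal decrease within twice the top valid dose; inconclusive = replicate test runs disagree on the call; inactive = every test run inactive, including signal moving upward.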

The test concerns Drosophila bursicon receptor LGR2 (rickets). As to the kind of experiment: LGR2 antagonists, dose response, cell-based, HEK293, CRE-luciferase reporter, cherry pick (AID 743342). The conditions noted are these: bursicon antagonist, 4 h; series mostly up to 35 µM. (In general: A reporter such as luciferase makes a cellular process visible.)
As for `C[C@@H]1CCCCO[C@H](CN(C)CC2CCCCC2)[C@H](C)CN([C@H](C)CO)C(=O)c2cc(NS(=O)(=O)c3ccccc3)ccc2O1`, the outcome was inactive.
For `COc1ccc(S(=O)(=O)Nc2ccc3c(c2)C(=O)N([C@@H](C)CO)C[C@H](C)[C@@H](CN(C)C(=O)Nc2cccc4ccccc24)OCCCC[C@H](C)O3)cc1` the value was “inactive”.
For `C[C@H](CO)N1C[C@H](C)[C@H](CN(C)C(=O)Cc2ccccc2)OCCCC[C@H](C)Oc2ccc(NC(=O)Nc3ccc(C(F)(F)F)cc3)cc2C1=O` the value was “inactive”.
For `Cc1ccc(S(=O)(=O)Nc2ccc3c(c2)C(=O)N([C@H](C)CO)C[C@@H](C)[C@H](CN(C)S(=O)(=O)c2cccs2)OCCCC[C@@H](C)O3)cc1` the value was “inactive”.
Turning to `C[C@@H]1CN([C@@H](C)CO)C(=O)c2cc(NS(C)(=O)=O)ccc2O[C@@H](C)CCCCO[C@@H]1CN(C)Cc1ccc(C(F)(F)F)cc1`, the outcome was inactive.
As for `COc1ccc(S(=O)(=O)Nc2ccc3c(c2)C(=O)N([C@@H](C)CO)C[C@@H](C)[C@H](CN(C)C(=O)Nc2cccc4ccccc24)OCCCC[C@H](C)O3)cc1`, the entry is “inactive”; as for `COc1ccc(S(=O)(=O)Nc2ccc3c(c2)C(=O)N([C@H](C)CO)C[C@H](C)[C@H](CN(C)S(=O)(=O)c2ccc(F)cc2)OCCCC[C@@H](C)O3)cc1`, “inactive”; as for `Cc1noc(C)c1S(=O)(=O)Nc1ccc2c(c1)C(=O)N([C@H](C)CO)C[C@H](C)[C@H](CN(C)C(=O)Nc1ccc(F)cc1)OCCCC[C@@H](C)O2`, “inactive”.
For the compound `CC(C)NC(=O)Nc1ccc2c(c1)C(=O)N([C@H](C)CO)C[C@@H](C)[C@H](CN(C)S(C)(=O)=O)OCCCC[C@H](C)O2`, the compound was classed as inactive.
